The list is not random: actives were taken first. Their share in the collection is about 1.7%.
IkB sig inh: IkB pathway inhibition in ABC-DLBCL cells; ABC-DLBCL IkBa-CBG/CBR dual luciferase ratio, 4 h; response scale: scaled: untreated 0%, proteasome inhibitor 100%; Potency, µM (titrated, usually from 57.1 µM), for the others: at the top dose IkBa stabilization activation; hit rate 0.04% among 110,000; AID 445; active = well fitted curve in the direction sought with a large enough effect in the signal ratio, not every such curve was filed as active; inconclusive = small, poorly fitted or top-dose-only effect, or a change in a side signal; the % refers to the signal ratio;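 note: the direction sought is a rising ratio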
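In this assay, an IκBα–CBG68 fusion accumulates when IKK-driven degradation is blocked; native CBR normalizes for cell number. OCI-Ly3 cells were treated 4 h with compound and doxycycline, then green and red light read after Chroma-Glo addition.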
Imprint erasure: induces erasure of genomic imprints in mouse ES cells | mouse ES Peg3-LacZ reporter, beta-gal luminescence, 40 h | Potency, µM (top dose mostly 60.7 µM), inactives show at the highest dose activity change, positive = activation, most hits filed as activators | hit rate 0.02% among 110,000 | AID 1948
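Gelatin-coated wells received 300 freshly trypsinized female ES cells with a Peg3LacZ-Neo reporter on the maternal allele, then incubated 40 hours at 37C. BetaGlo was added for 5 minutes at room temperature before a single luminescence read.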
p53ts 39C kill: kills p53ts cells at the nonpermissive temperature; H1299-p53A138V viability at 39C, ATP luminescence, 24 h; Potency, µM (highest dose often 46.1 µM), without a hit: at the highest dose activity change, negative = cell killing, usual class: cytotoxic; hit rate 1.5% among 130,000; AID 902; note: % is set by controls: 0 for no effect and ±100 for the full control effect; nearly all actives have a fitted effect of over 55% in size
p53ts 32C tox: kills p53ts cells at the permissive temperature | H1299-p53A138V at 32C, ATP luminescence viability, 24 h | Potency, µM (series often up to 46.1 µM), without a hit: at the top dose activity change, negative = cytotoxicity, most hits filed as cytotoxic | hit rate 0.93% among 130,000;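 note: 0% = DMSO and -100% = full killing by reference compound; nearly all actives have a fitted effect of over 55% in size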
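ATP-content luminescence (ATPlite) read-out after 24 h compound exposure at 32C in H1299-p53A138V cells (600/well). Tested up to 46 uM. Normalized to DMSO (0%) and 100 uM tamoxifen (100% killing); Hill-fit AC50.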
* hit, by the source's call; i = inactive; u = inconclusive; x = no result shown; [ ] = dose if it differs, or a comment. Unless noted, calls come from the whole dose curve; as a rule, active = well fitted curve in the direction sought with a large enough effect; inconclusive = small, poorly fitted or top-dose-only effect, or another doubt; inactive = no such curve, though single readings can be large; an effect the other way counts as inactive or inconclusive. Potency is the fitted concentration of half-maximal effect.

SMILES | IkB sig inh | Imprint erasure | p53ts 39C kill | p53ts 32C tox
O=S(=O)(O)C(c1ccccc1)[C@@H](O)c1ccccc1 (stereo partly specified) | x | -15.7%[10.9 µM] | x | x
COc1ccc(CNC(=O)c2cc(-c3ccc(OC)c(OC)c3)nc3n[nH]c(-c4ccc(C)cc4)c23)cc1 | -0.4% | -20.9%[10.9 µM] | -19.7% | 3.0%
CC(C)c1ccc(Nc2c(-c3ccccn3)nc3ccccn23)cc1 | u | -19.8%[10.9 µM] | 15.8µM* | -21.3%
CC(C)(C)C(=O)[C@H](C(c1ccccc1)N1CCOCC1)N1CCOCC1 (stereo partly specified) | x | -6.1%[10.9 µM] | x | x
Cc1csc(SCC(=O)c2cc(C)n(Cc3cccs3)c2C)n1 | u | -33.7% | 12.6µM* | 12.6µM*
O=S(=O)(c1ccc(-c2cc(C(F)(F)F)on2)s1)N1CCN(c2ccc(F)cc2)CC1 | -3.0% | 3.4%[10.9 µM] | 6.4% | -4.0%
CCN1CCN(c2cc(C)c3cc(NC(=O)/C=C/c4cccc(Cl)c4)ccc3n2)CC1 | u | -19.6%[10.9 µM] | 3.16µM* | u
COC(=O)c1ccc(NC(=O)c2cc3cc4ccc(OC)c(Cl)c4nc3s2)cc1 | -0.3% | -11.9%[10.9 µM] | -17.6% | -15.8%
O=C(NCCc1ccc(Cl)cc1)c1ccc2c(c1)nc1n2CCOC1 | u | 19.8%[10.9 µM] | -23.4% | -11.1%
Cn1c(O)c(N=N/C(=N/c2ccccn2)c2ccccn2)c2cc(Br)ccc21 | x | x | -29.8% | -13.1%
CCC1OCCC=CC1C (stereo unspecified) | x | x | 0.8%[9.22 µM] | 0.6%[9.22 µM]
CCCN1CCCc2cc(CN(CCCN3CCOCC3)C(=O)Nc3ccc(Cl)c(Cl)c3)ccc21 | u | -8.5%[10.9 µM] | -12.8% | -4.7%
CN(C(=O)c1ccccc1)c1nc2ccccc2s1 | u | -55.9% | 12.6µM* | 10µM*
O=C(NCc1cccs1)c1ccc(CSc2nc3cccnc3n2Cc2ccccc2)cc1 | x | x | x | -10.8%
COc1ccc(C(=O)Nc2cccc(OC)c2)cc1 | u | -91.7% | 12.6µM* | 10µM*
CCC(=O)N1CCc2cc(Br)cc(S(=O)(=O)N3CCCC(C(=O)N(C)c4ccc(Br)cc4)C3)c21 (stereo unspecified) | u | -16.3%[10.9 µM] | -3.0% | 7.0%
COc1ccc2oc(=O)c(C(=O)Nc3cccc(C(=O)O)c3)cc2c1 | u | -89.3%[10.9 µM] | 5.01µM* | 7.94µM*
Cc1ccccc1OCC(=O)Nc1ccc2nc(SCc3ccccc3)sc2c1 | 0.3% | u | 2.3% | -6.6%
CCc1ccc(-c2[nH]nc3nc(-c4cc(OC)ccc4OC)cc(C(=O)O)c23)cc1 | 15.7% | u | 3.98µM* | -1.9%
NC(=O)c1ccc(-c2ncc(-c3ccccc3)o2)cc1 | 7.1% | -6.1% | 20µM* | u
CCC(c1nnnn1Cc1ccccc1)N(Cc1ccco1)Cc1cc2cc(OC)ccc2[nH]c1=O (stereo unspecified) | 3.98µM* | x | -5.6% | -13.6%
Cn1cnc2c(=O)oc3ccc(S(=O)(=O)Nc4ccc(F)cc4)cc3c21 | 5.2% | 12.8%[10.9 µM] | 12.6µM* | -14.9%
Cc1ccc(OCCCn2c(CCNC(=O)C3CCCCC3)nc3ccccc32)c(C)c1 | u | -11.5%[10.9 µM] | u | 3.7%
C[C@@H]1O[C@@H](OC[C@@H]2O[C@@H](Oc3c(-c4ccc(O)c(O)c4)oc4cc(O)cc(O)c4c3=O)[C@H](O)[C@H](O)[C@@H]2O)[C@H](O)[C@H](O)[C@@H]1O | -1.2%[11.4 µM] | x | x | x
Cc1ccc(NS(=O)(=O)c2ccc3oc(=O)c4ncn(C)c4c3c2)cc1C | u | -4.2%[10.9 µM] | u | u
SMILES | IkB sig inh | Imprint erasure | p53ts 39C kill | p53ts 32C tox
O=c1cc(-c2ccccc2)oc2cc(O)c(O)cc12 | x | -24.5% | 2µM* | 2.51µM*
COc1cccc(CNC(=O)c2cc(=O)[nH]c3ccc(S(=O)(=O)N4CCCC4)cc23)c1 | 1.0% | -2.5%[10.9 µM] | -3.1% | 3.8%
CCC(C)NC(=O)Cn1c(=O)n(Cc2ccc(C(=O)NCCCOC)cc2)c(=O)c2ccccc21 (stereo unspecified) | -1.5% | -2.9%[10.9 µM] | 2.7% | 5.8%
Fc1ccc(-n2ncc3c(N4CCCCCC4)ncnc32)cc1 | 0.2% | -24.4%[10.9 µM] | 5.01µM* | u
Cc1cccc(-c2nnc(NC(=O)c3ccc(Cl)cc3)o2)c1 | 7.94µM* | 0.7% | u | 6.4%
CC(C)Oc1cccc(C(=O)Nc2ccc(CN3CCOCC3)cc2)c1 | u | -3.2% | -20.2% | -15.6%
CCCN1C(=O)C(Cc2nc3ccccc3c(=O)n2CC)c2cc(Br)ccc21 (stereo unspecified) | u | -26.1%[10.9 µM] | 10µM* | 17.1%
COc1ccccc1-c1cc(=O)c2cccc(OC)c2o1 | x | -20.5% | 0.1% | 3.4%
O=C(Nc1ccc(N2CCOCC2)cc1)c1cnsn1 | u | -80.0% | 5.01µM* | 3.98µM*
Cc1cccc(-n2c(=O)c3c(c4cc(C)ccc4n3C)n(CC(=O)N3CCCC3)c2=O)c1 | u | 17.3%[10.9 µM] | u | -9.0%
CCCC[S@@](=N)(=O)CC[C@@H](N)C(=O)O | -3.4% | x | -2.9% | 8.8%
CCc1ccc2oc(-c3cc(N)cc(C)c3O)nc2c1 | u | 27.0% | u | u
COc1cccc(C(=O)Nc2cccc(NC(C)=O)c2)c1 | 18.8% | -48.0% | -2.9% | -13.6%
CN(C)c1ccc(-c2nc(NC3CCNCC3)c3ccccc3n2)cc1 | 0.4%[11.4 µM] | -45.2% | 10µM* | u
C=CCc1ccccc1OCCSc1nc(-c2ccc(C(C)(C)C)cc2)nc2cc(=O)[nH]n12 | -0.1% | -1.9%[10.9 µM] | 10µM* | u
CCn1c(SCc2ccccc2Cl)nc(=O)c2c(C(=O)OC)cc(C3CC3)nc21 | u | 1.3%[10.9 µM] | 12.6µM* | 9.9%
COc1cccc(NC(=O)CSc2nnc3scc(-c4ccc(Cl)cc4)n23)c1 | u | -11.7%[10.9 µM] | -12.7% | 9.3%
O=C(/C=C/c1ccccc1)c1cccs1 | x | -28.6% | -81.5% | 31.6µM*
CN1c2cc(Cl)ccc2-c2nc(SCC(=O)Nc3ccc(F)cc3F)ncc2S1(=O)=O | 4.4% | -7.5%[10.9 µM] | 10µM* | -12.2%
O=c1[nH]c(SCc2ccc(Br)cc2)nc2c1CCCC2 | 1.3% | -4.4%[10.9 µM] | -14.5% | -1.4%
OC(COc1ccc(Cl)c2ccccc12)CN1CCN(c2ccccn2)CC1 (stereo unspecified) | u | 6.7% | 15.8µM* | u
Cc1cc(Nc2cccc(F)c2)nc(-c2ccccc2O)n1 | u | -23.0% | 15.8µM* | u
COc1cccc(-c2nnc(-c3ccc(C)o3)o2)c1 | x | x | 11.2µM* | 12.6µM*
CCCCCOc1ccccc1CN1C(=O)C(=O)c2cc(C)ccc21 | 0.0% | 16.6%[10.9 µM] | 12.6µM* | 1.4%
CCC(CO)Nc1ncnc2c1cnn2-c1ccc(C)cc1 (stereo unspecified) | u | -12.8%[10.9 µM] | 15.8µM* | u
SMILES | IkB sig inh | Imprint erasure | p53ts 39C kill | p53ts 32C tox
Cc1cccc(C#Cc2ccccc2)n1 | 0.3% | -43.9% | u | 12.6µM*
O=C(Cn1c(=O)c2cccn2c2ccc(F)cc21)NCc1cccc(Cl)c1 | 1.1% | -19.5%[10.9 µM] | -17.7% | 2.5%
COc1ccc2noc3c2c1C(=O)c1ccccc1-3 | u | -64.5% | -14.9% | 12.6µM*
Cn1nnnc1SCCNCc1ccccc1OCc1ccc(Cl)cc1Cl | u | -14.6%[10.9 µM] | u | -10.3%
O=C(O)CCSc1nnc(-c2ccc(Cl)cc2Cl)o1 | u | 12.5%[10.9 µM] | u | 12.6µM*
COc1ccccc1Nc1c2c(nc3ccc(NC(=O)/C=C/c4cccc(OC)c4OC)cc13)CCCC2 | u | -32.7%[10.9 µM] | -25.2% | -5.7%
C[C@@H](c1ccccc1)N1C(=O)[C@H]2[C@H]3[C@H](O)[C@H](O)C/C(=N/NC(=O)OCc4ccccc4)[C@H]3CC[C@@H]2C1=O | x | x | 3.7%[9.22 µM] | 3.0%[9.22 µM]
Cc1ccc(CSc2nc3cccnc3n2Cc2ccc(C(=O)NCCc3cccs3)cc2)cc1 | x | x | x | 5.01µM*

Screens as filed in PubChem BioAssay.
